Assay results from PMC4336329 (PLoS ONE, 2015).
About 14,000 (4.5%) of roughly 310,000 compounds showed an effect of 50% or more. Effects have a minus sign here. The full list was thinned out, with strong results kept by preference.

What follows are compounds tested against human ether-à-go-go-related gene (hERG) potassium channel (human, UniProt Q12809) (assay: primary screen, population patch clamp on CHO cells stably expressing hERG; higher = less effect of the substance).
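Also: peak tail current of the secondary pulse compared with the same well before compound.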

Sequence of human ether-à-go-go-related gene (hERG) potassium channel (Q12809 whole entry, looked up): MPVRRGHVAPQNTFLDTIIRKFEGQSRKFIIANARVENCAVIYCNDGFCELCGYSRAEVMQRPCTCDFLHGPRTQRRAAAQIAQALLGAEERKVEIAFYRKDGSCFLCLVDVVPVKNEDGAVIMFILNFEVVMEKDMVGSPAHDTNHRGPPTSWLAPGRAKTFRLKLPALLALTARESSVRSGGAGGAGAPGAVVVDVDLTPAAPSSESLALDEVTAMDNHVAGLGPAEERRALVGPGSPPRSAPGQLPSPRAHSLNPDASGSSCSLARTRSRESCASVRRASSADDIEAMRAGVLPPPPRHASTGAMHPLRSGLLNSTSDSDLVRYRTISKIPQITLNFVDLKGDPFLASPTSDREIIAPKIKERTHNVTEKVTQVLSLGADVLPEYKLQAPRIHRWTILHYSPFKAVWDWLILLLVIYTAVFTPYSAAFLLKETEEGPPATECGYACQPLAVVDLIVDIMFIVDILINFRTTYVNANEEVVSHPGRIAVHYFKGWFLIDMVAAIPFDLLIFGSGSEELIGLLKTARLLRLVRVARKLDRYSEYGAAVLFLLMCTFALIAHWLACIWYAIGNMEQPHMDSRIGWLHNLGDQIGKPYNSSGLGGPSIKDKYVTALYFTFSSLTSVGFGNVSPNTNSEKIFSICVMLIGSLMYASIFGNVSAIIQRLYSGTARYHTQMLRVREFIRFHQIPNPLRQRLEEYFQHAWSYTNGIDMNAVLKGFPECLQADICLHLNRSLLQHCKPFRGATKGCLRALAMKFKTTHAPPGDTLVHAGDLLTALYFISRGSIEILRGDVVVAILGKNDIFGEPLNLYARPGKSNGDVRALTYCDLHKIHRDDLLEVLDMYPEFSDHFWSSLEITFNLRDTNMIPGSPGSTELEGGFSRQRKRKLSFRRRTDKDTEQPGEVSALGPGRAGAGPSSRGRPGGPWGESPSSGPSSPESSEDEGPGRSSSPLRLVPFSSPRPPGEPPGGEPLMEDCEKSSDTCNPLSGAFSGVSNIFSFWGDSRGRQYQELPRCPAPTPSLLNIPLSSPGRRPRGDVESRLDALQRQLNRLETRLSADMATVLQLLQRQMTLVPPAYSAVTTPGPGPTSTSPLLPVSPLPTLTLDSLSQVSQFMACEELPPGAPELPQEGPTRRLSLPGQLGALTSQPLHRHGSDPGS

| Structure (SMILES) | hERG current change (%, negative = inhibition) at 10uM [%] |
| --- | --- |
| FC(F)(F)c1ccc(N2CCN(c3ncnc4c3nnn4Cc3ccccc3)CC2)nc1 | -2.11 |
| O=C(CN1CCN(c2ccc(Cl)cc2)CC1)c1ccccc1 | -6.33 |
| COc1cccc(NC(=O)COc2c(F)c(F)c(C(F)(F)F)c(F)c2F)c1 | 8.02 |
| CCOC(=O)c1ccc(COC(=O)c2cc3ccccc3oc2=O)o1 | -48.6 |
| S=C(Nc1ccccc1)N1CCN(C/C=C/c2ccccc2)CC1 | -8.71 |
| COc1c(C)cc(C(=O)C2CCCN(C3CCOCC3)C2)cc1C (stereo not shown) | -15.2 |
| CCCOc1ccc2oc(=O)c3c(c2c1)CCCN3C(=O)CN1CCN(C(=O)c2ccco2)CC1 | -65.3 |
| O=C(Nc1ccc(Cl)c(-c2nc3ccccc3[nH]2)c1)c1ccc2c(c1)OCO2 | -15 |
| COc1cc(OC)c2cc[nH]c2c1 | 27.3 |
| CCCc1cc(NCCCO)n2c(nc3ccccc32)c1C#N | -16.6 |
| CC(C)n1cnc2c(Nc3ccc(F)c(Cl)c3)nc(NCCO)nc21 | -39 |
| Cc1ccccc1NS(=O)(=O)c1ccc(OCCNS(C)(=O)=O)cc1 | -4.01 |
| Cc1ccc2nc(N3CCN(C=O)CC3)nc(-c3ccccc3)c2c1 | -56 |
| CCOC(=O)CNC(=O)CNC(=O)c1nn(-c2ccc(OC)c(Cl)c2)c(=O)c2ccccc12 | 2.21 |
| CCc1ccccc1NC(=O)c1cc2ncc(Br)cn2n1 | 9.22 |
| Cc1ccc(-c2nc(C#N)c(NCc3ccco3)o2)cc1 | -0.709 |
| COC(=O)c1cccc(NC(=O)CCNC(=O)c2ccco2)c1 | 18.8 |
| CCCCCN(C(=O)CCC(=O)OCC(=O)N(CC#N)c1ccccc1)c1c(N)n(CCCC)c(=O)[nH]c1=O | -0.196 |
| CC(C)c1cc(-c2cc(C(=O)Nc3ccccc3)on2)nc(NCC2CC2)n1 | 10.3 |
| O=C(CCCN1C(=O)/C(=C/c2ccccc2Cl)SC1=S)NNC(=O)c1ccncc1 | 2.34 |
| Cn1c(NCc2ccccc2)nc2c1c(=O)n(Cc1ccc(Br)cc1)c(=O)n2C | 4.56 |

| Structure (SMILES) | hERG current change (%, negative = inhibition) at 10uM [%] |
| --- | --- |
| C/C(=N\NC(=O)CNc1ccc(F)cc1)c1cc2ccccc2o1 | -26.6 |
| CCN(CC)CCn1c(=N)n(CC(O)c2ccc(OC)c(OC)c2)c2ccccc21.Cl (stereo not shown) | 14.4 |
| Fc1ccc2nc(C3CCCCN3Cc3nc(CC4CC4)no3)[nH]c2c1 (stereo not shown) | 0.821 |
| CC(C)C(=O)Nc1nc(-c2ccc([N+](=O)[O-])cc2)cs1 | 7.04 |
| O=C1CNC(=O)N1 | 13.6 |
| COc1ccc(CNC(=O)NC2CCCCC2)cc1 | 2.13 |
| COc1cccc(NC(=O)CN(C)C(=O)c2ccc(N3CCCCC3)c([N+](=O)[O-])c2)c1 | -12.9 |
| C=CCNC(=O)/C(=C/c1ccc(Br)cc1)NC(=O)c1ccccc1OC | -45.9 |
| c1ccc2c(c1)nc(Nc1ccc(N3CCCCC3)cc1)c1nncn12 | -13.8 |
| COc1ccccc1N1CCN(C(=O)Nc2ccc([N+](=O)[O-])cc2)CC1 | -52.4 |
| COc1ccc2c(c1)OC(O)(C(F)(F)F)CC2=O (stereo not shown) | -5.68 |
| COc1ccc(Nc2nc(N3CCCCC3)nc3ccccc23)c(OC)c1 | -62.9 |
| COc1cccc(CNCCc2c[nH]c3ccccc23)c1OCc1ccccc1F.Cl | -55.8 |
| COc1ccccc1NC(=O)CSc1nc2nccnc2c(=O)n1Cc1cccs1 | -69.9 |
| CCOc1cc(C(=S)N2CCN(C)CC2)ccc1OCC(=O)N1CCCC1 | 16 |
| COc1ccccc1N1CCN(CCCNC(=O)Nc2ccccc2C)CC1 | -33.7 |
| Cc1ccc(C(c2sc3nc(C)nn3c2O)N2CCN(C(=O)c3ccco3)CC2)cc1 (stereo not shown) | -31.4 |
| COc1ccc(C(=O)Nc2ccc3nc(N4CCCCC4)cc(C)c3c2)cc1OC | -56.8 |
| C[n+]1cn(Cc2ccc(C#N)cc2)c2ccccc21.[Cl-] | 2.75 |
| CSCC[C@H](NC(=O)Nc1ccc(S(N)(=O)=O)cc1)C(=O)O | 9.48 |
| Cc1ccc(C(=O)N/C(=C\c2sccc2C)C(=O)NCCCN2CCOCC2)cc1 | -17.7 |

| Structure (SMILES) | hERG current change (%, negative = inhibition) at 10uM [%] |
| --- | --- |
| O=C(CCn1c(=O)c2ccccc2n(Cc2cc(=O)n3ccccc3n2)c1=O)NCc1ccco1 | -4.21 |
| Cc1cc(=O)n2nc(N3CCCC(C(=O)NCc4cccc(Br)c4)C3)sc2n1 (stereo not shown) | -30.2 |
| O=S(=O)(c1ccc(OCC(O)CN2CCC(Cc3ccccc3)CC2)cc1)N1CCOCC1 (stereo not shown) | -44.4 |
| CCOC(=O)c1c(CSc2ccccc2)oc2cc(Br)c(O)c(CN(C)C)c12.Cl | 8.53 |
| O=C1NCCCc2nc(Oc3ccccc3)sc21 | 0.239 |
| CC(C)c1ccc(NC(=O)c2ccc(NS(C)(=O)=O)cc2)cc1 | 3.29 |
| CC(C)c1cc(C(=O)N/N=C/c2cccnc2)cs1 | -31.9 |
| CC(C)OC(=O)c1cc(C(=O)c2cc(F)ccc2O)coc1=N | -7.34 |
| CCOC(=O)C1CCN(CC(O)COCc2cccs2)CC1 (stereo not shown) | -38 |
| Cc1ccc(NC(=O)CCNC(=O)c2ccccc2Cl)cc1S(=O)(=O)N1CCOCC1 | -8.82 |
| O=C(NCCCn1ccnc1)C(Cc1ccc([N+](=O)[O-])cc1)N1C(=O)c2ccccc2C1=O (stereo not shown) | -62.3 |
| COc1ccc(N2CCN(c3cc(C)nc4ccc(OC)cc34)CC2)cc1 | -69.1 |
| CC1(C)CC(=O)C(C=NCCN2CCN(C(=S)Nc3cccc(Cl)c3)CC2)=C(O)C1 | -66.3 |
| O=c1cc(N2CCCCC2)c(-c2ccccc2)nn1Cc1cccc(Cl)c1 | 0.996 |
| CN1CCN(CC#CCOc2ccc(Cl)cc2)CC1.O=C(O)C(=O)O | -0.0359 |
| NS(=O)(=O)c1ccc(CNC(=O)CCC2CCCCC2)cc1 | -2.5 |
| CC1=C(C)CC(C(=O)N2CCN(C/C=C/c3ccccc3)CC2)C(C(=O)O)C1 (stereo not shown) | 8.99 |
| CCOC(=O)c1c(CN2CCCCC2)n(C)c2cc(Br)c(O)cc12 | -68.2 |
| COc1ccc(CCNC(=O)c2cc3ccccn3n2)c(OC)c1OC | -3.41 |
| CCCCCN(C(=O)CCC(=O)OCC(=O)N(C)Cc1ccc(C)cc1)c1c(N)n(CCCC)c(=O)[nH]c1=O | 1.93 |
| Fc1ccc2nc(N3CCCCC3)sc2c1 | 5.89 |

| Structure (SMILES) | hERG current change (%, negative = inhibition) at 10uM [%] |
| --- | --- |
| CC(=O)Nc1ccccc1NC(=O)C/C(C)=N/NC(=O)c1ccncc1 | 19.6 |
| O=C1C=C(c2ccc3ncccc3c2)C[C@@H](c2ccc(F)cc2)C1 | -62.5 |
| Cc1cc(C)c(S(=O)(=O)N2CCCOC2CNC(=O)C(=O)NCc2cccnc2)c(C)c1 (stereo not shown) | 8.23 |
| Cc1cc(Cl)ccc1OCCCC(=O)N1CCN(C(=O)c2ccco2)CC1 | -74.5 |
| N#Cc1nc(COc2ccc(Cl)cc2)oc1N1CCCC1 | -38.9 |
| O=c1cc(C(F)(F)F)c2sc(N3CCCCC3)nc2[nH]1 | 20.1 |
| O=C(CCN1C(=O)[C@@H]2Cc3ccccc3CN2C1=O)Nc1cccc(F)c1 | -13.8 |
| COc1cc2cc(C)c(SCC(=O)N3CCN(C(=O)c4ccco4)CC3)nc2cc1OC | -66 |
| COc1ccc(C(=O)c2c[nH]c(C(=O)N=CN(C)C)c2)cc1 | 10.2 |
| NC(=O)c1cc(C(N)=O)nc(Cl)n1 | 16.1 |
| CCOc1nc(Nc2ccccc2)nc(OCC)n1 | -21.7 |
| O=C(COC(=O)CC1CC2CCC1C2)Nc1ccc(F)cc1 (stereo not shown) | -22.4 |
| COc1cc(OC)c(OC)cc1CN(C)CC1CCCN(CCc2ccccc2F)C1 (stereo not shown) | -2.33 |
| CCOC(=O)c1cnc2ccc(OCC)cc2c1N(C)Cc1ccccc1 | -11.9 |
| CCOC(=O)C(CCCOc1cccc(OC)c1)C(=O)OCC | -14.9 |
| O=C(Nc1ccnn1C1CCN(Cc2ccc(Cl)cc2)CC1)C1CCCC1 | -63.6 |
| O=C(CCN1C(=O)c2cccc3cccc(c23)C1=O)N1CCOCC1 | 19.9 |
| COc1ccc(-c2coc3cc(O)ccc3c2=O)cc1 | -5.05 |
| COc1ccccc1/C=C/CN1CCCC(CCC(=O)NCc2ccccc2F)C1 (stereo not shown) | -65.7 |
